PubChem BioAssay (NCI)
This is part of a sample that, as a whole, favours compounds with a hit. Of some 83,000 tested, about 20% had one in any assay.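 For each line, cells grew in 96-well plates with the test compound present at a single concentration for 48 hours.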 Unmarked numbers belong to inactive results. Activity calls are given as the source filed them. Rule for the calls: active = growth percent below 10; inactive = the rest.

Key:
Assay in all cases: NCI-60 one-dose screen, 48 h (100 = growth as untreated, 0 = no growth, -100 = all killed)
Settings in all cases: 10 µM unless noted
[1] = test system: NCI-H23 lung
[2] = test system: NCI-H226 lung
[3] = test system: NCI-H322M lung
[4] = test system: HOP-62 NSCLC
[5] = test system: NCI-H460 lung
[6] = test system: HOP-92 NSCLC
[7] = test system: NCI-H522 lung
[8] = test system: A549/ATCC NSCLC
[9] = test system: 786-0 renal
[10] = test system: COLO 205 colon

SMILES	growth [1]	growth [2]	growth [3]	growth [4]	growth [5]	growth [6]	growth [7]	growth [8]	growth [9]	growth [10]
O=C(O)c1cccc2oc(-c3ccccc3O)nc12	54.4%	63%	58.7%	43.6%	25.2%	48.8%	31.4%	42%	59.5%	12.4%
CN(CCNCc1ccccn1)CCNCc1ccccn1	18.2%	-63.6% (active)	9.06% (active)	4.07% (active)	-7.2% (active)	-7.3% (active)	18.9%	0.123% (active)	-3.78% (active)	-5.61% (active)
O=C(O)c1cc2ccccc2cc1Nc1ccccc1	84.6%	93.8%	108%	82.3%	91.8%	91.3%	80.6%	87.6%	101%	122%
c1coc(CSc2ncnc3nc[nH]c23)c1	103%	101%	125%	99.7%	111%	57.8%	80%	101%	97%	113%
C/C(=N/NC(=O)Cn1c2ccccc2c2ccncc21)c1cccs1	98.1%	89.3%	109%	100%	94.6%	92%	85.6%	84.7%	100%	105%
O=C(Nc1ccc(-n2ccc3c(NC(=O)c4ccccc4)ncnc32)cc1)Nc1cccc(Cl)c1Cl	-13.7% (active)	-37.6% (active)	43.9%	-32% (active)	-48.4% (active)	-21.1% (active)	-31.6% (active)	-69.6% (active)	6.42% (active)	15.9%
COC(=O)c1oc2c(C(C)=O)c(OCCCN(C)C)ccc2c1C	97.3%	96.1%	82.2%	123%	118%	28.1%	86.4%	110%	96%	109%
CCN(CC)c1ccc(C2CC(c3cc(OC)c(OC)c(OC)c3)=NN2)cc1 (stereo not given)	32.3%	67.9%	41.5%	34.7%	2.68% (active)	-13.6% (active)	-9.2% (active)	13.7%	23.5%	-25.7% (active)
COc1ccc(C2=NN(C(=O)COc3ccc(Cl)cc3)C(O)(c3cc(F)c(Cl)cc3Cl)C2)cc1OC (stereo not given)	49.7%	82.2%	88.8%	75.4%	32.9%	-44.8% (active)	-66.4% (active)	81.3%	-74.9% (active)	-56.6% (active)
O=C1C(Cl)=C(Nc2cccc3cc4ccccc4nc23)C(=O)c2ccccc21	54.7%	67.2%	51%	45.9%	18.2%	74.9%	22.3%	29.8%	50.1%	12%
CCOc1cccc(Nc2nc(N)nc3[nH]c4ccc(O)cc4c23)c1	68.5%	79.5%	65.1%	61.7%	82%	25.9%	49.2%	46.6%	52.8%	96.9%
COc1cc(CN(c2ccc(Cl)cc2)C2OC(=O)c3ccccc32)cc(OC)c1OC (stereo not given)	77.2%	78.9%	88.8%	44.8%	57.4%	69.1%	35%	39.7%	71%	61.9%
